Results on three sequences are retold here after PMC7862700, “An all-to-all approach to the identification of sequence-specific readers for epigenetic DNA modifications on cytosine”.

What all share (assay): DAPPL (digital affinity profiling via proximity ligation, sequencing); 10 mM Tris-HCl pH 7.5, 50 mM NaCl, 1 mM DTT, 4% glycerol, room temperature, 30 min; GST-TFs on glutathione beads, 16-mer random dsDNA library, 0.1% formaldehyde crosslink after washing; high values mean tight binding
The target in assay [1] is T1, GABPA (Homo sapiens, UniProt Q06546 1-454).
T1 sequence: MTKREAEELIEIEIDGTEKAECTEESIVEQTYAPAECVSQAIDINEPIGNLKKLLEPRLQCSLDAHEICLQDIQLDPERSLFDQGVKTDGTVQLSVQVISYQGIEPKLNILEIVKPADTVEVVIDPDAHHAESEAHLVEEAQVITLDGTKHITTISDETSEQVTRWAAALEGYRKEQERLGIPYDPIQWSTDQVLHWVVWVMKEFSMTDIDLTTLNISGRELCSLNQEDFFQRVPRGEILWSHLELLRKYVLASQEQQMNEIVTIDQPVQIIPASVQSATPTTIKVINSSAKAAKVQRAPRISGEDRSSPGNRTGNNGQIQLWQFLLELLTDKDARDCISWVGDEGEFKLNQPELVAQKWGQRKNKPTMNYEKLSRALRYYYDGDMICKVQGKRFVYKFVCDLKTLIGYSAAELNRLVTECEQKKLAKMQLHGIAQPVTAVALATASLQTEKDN
To be noted: protein: recombinant; tags: N-terminal GST; dsDNA, one strand shown. The gist of the method:
(§1)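 Human transcription factors were made in yeast as GST fusions, captured on glutathione beads and barcoded with DNA. With a tag-only sample included, the pool was incubated with 200 nmole of a random double-stranded 16-mer DNA library in Tris/NaCl/DTT/glycerol buffer at room temperature for 30 min, then crosslinked with 0.1% formaldehyde after washing, ligated by proximity, amplified and sequenced. For binding signal, each hexamer's read frequency for a factor is divided by its frequency for the tag-only sample.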

For assay [2], the target named is T2, ERG (Homo sapiens, UniProt P11308 1-479).
T2 sequence: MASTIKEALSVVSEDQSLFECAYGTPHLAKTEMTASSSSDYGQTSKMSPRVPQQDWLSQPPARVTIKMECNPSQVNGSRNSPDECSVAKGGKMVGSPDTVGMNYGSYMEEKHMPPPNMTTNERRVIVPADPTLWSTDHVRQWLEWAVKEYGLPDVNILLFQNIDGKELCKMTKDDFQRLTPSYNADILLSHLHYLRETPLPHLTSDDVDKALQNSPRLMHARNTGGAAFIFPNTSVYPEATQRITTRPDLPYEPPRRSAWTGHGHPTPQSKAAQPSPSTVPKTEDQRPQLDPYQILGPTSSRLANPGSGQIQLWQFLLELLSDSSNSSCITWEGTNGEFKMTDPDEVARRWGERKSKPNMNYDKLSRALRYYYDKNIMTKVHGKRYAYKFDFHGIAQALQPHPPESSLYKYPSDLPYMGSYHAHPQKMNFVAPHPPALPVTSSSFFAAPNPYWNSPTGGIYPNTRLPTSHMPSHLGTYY
To be noted: protein: recombinant; tags: N-terminal GST; dsDNA, one strand shown. In outline: as §1

Assay [3] has as its target T3, ELK3 (Homo sapiens, UniProt P41970 1-407).
T3 sequence: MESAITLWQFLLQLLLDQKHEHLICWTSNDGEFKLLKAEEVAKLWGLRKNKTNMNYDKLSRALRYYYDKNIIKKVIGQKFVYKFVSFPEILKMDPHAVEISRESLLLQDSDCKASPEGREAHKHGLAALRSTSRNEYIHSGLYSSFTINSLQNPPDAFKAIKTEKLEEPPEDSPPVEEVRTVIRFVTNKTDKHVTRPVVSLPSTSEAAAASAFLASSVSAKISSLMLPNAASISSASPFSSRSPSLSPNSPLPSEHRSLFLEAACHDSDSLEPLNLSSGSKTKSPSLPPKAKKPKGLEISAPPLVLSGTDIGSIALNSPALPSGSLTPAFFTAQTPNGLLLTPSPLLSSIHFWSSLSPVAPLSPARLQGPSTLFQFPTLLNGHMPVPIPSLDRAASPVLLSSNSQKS
To be noted: protein: recombinant; tags: N-terminal GST; dsDNA, one strand shown. In outline:
as §1

The target in assay [4] is HSF1 (Homo sapiens, UniProt Q00613 1-529). The conditions noted are these: protein: recombinant; tags: N-terminal GST; chain copies: 3; dsDNA, one strand shown. In outline:
as §1

Assay [5] addresses T4, ELK4 (Homo sapiens, UniProt P28324-2 1-405).
T4 sequence: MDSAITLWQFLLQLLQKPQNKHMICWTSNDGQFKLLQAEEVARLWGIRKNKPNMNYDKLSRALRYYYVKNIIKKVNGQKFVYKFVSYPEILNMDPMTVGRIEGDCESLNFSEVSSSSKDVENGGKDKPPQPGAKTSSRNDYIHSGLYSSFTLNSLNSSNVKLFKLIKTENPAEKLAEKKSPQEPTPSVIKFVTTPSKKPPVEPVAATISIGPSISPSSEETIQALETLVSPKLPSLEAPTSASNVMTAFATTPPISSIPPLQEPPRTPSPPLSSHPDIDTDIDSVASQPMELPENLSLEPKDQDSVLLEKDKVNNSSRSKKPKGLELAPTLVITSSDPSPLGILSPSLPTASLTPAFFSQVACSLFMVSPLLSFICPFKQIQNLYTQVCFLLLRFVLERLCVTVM
The conditions noted are these: protein: recombinant; tags: N-terminal GST; dsDNA, one strand shown. The gist of the method:
as §1

For assay [6], the target named is T5, ELF3 (Homo sapiens, UniProt P78545 1-371).
T5 sequence: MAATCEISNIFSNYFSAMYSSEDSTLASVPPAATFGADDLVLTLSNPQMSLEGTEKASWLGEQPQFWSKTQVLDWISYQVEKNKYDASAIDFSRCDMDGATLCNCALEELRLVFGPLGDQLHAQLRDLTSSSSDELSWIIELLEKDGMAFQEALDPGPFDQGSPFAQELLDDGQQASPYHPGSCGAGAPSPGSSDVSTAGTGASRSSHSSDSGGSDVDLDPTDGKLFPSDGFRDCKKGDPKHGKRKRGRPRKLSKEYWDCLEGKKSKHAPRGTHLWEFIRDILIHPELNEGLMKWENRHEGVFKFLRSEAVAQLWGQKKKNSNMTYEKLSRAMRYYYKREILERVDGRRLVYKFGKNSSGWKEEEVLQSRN
The conditions noted are these: protein: recombinant; tags: N-terminal GST; dsDNA, one strand shown. In outline: as §1

Assay [7] deals with CRX (Homo sapiens, UniProt O43186 1-299). The conditions noted are these: protein: recombinant; tags: N-terminal GST; dsDNA, one strand shown. In outline:
as §1

Assay [8] deals with ETV1 (Homo sapiens, UniProt P50549 1-477). To be noted: protein: recombinant; tags: N-terminal GST; dsDNA, one strand shown. The gist of the method: as §1
For assay [9], the target named is T6, ERF (Homo sapiens, UniProt P50548 1-548).
T6 sequence: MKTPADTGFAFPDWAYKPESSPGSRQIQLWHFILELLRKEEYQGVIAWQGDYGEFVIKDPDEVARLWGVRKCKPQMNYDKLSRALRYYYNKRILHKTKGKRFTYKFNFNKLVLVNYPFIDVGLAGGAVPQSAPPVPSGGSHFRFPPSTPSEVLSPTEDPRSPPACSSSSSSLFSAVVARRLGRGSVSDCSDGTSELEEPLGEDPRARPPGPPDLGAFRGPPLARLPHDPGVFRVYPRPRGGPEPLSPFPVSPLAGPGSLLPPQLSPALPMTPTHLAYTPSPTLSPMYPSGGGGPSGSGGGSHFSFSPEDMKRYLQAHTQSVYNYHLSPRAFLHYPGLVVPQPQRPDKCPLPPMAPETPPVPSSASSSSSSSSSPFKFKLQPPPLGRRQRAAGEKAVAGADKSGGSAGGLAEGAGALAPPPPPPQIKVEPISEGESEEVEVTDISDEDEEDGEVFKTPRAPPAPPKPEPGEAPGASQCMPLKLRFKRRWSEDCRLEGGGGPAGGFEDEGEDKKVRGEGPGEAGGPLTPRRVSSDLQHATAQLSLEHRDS
To be noted: protein: recombinant; tags: N-terminal GST; dsDNA, one strand shown. The gist of the method: as §1

Assay [10] addresses T7, ETS2 (Homo sapiens, UniProt P15036 1-469).
T7 sequence: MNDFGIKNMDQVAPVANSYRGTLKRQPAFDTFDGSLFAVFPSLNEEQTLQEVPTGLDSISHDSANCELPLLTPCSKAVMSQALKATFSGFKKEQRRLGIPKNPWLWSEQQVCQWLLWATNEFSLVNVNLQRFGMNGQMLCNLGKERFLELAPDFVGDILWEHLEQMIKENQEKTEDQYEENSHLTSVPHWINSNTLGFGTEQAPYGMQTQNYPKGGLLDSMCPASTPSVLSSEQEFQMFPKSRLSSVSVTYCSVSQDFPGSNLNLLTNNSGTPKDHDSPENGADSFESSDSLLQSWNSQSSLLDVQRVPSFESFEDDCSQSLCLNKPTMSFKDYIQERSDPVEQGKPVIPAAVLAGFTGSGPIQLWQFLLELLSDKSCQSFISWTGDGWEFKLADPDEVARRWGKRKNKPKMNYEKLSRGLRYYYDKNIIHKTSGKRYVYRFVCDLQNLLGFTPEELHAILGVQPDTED
To be noted: protein: recombinant; tags: N-terminal GST; dsDNA, one strand shown. The gist of the method:
as §1

The target of assay [11] is T8, ETV7 (Homo sapiens, UniProt Q9Y603 1-341).
T8 sequence: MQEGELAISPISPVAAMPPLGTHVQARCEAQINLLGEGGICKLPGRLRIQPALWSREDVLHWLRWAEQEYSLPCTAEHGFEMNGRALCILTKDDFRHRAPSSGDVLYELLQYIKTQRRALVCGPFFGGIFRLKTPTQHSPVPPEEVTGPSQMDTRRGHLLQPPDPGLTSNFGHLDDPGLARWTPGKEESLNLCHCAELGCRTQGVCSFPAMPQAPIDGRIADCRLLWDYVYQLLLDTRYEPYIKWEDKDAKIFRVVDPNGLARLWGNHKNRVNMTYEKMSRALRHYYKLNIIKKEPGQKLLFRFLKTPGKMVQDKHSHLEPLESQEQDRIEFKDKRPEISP
To be noted: protein: recombinant; tags: N-terminal GST; dsDNA, one strand shown. In outline:
as §1

In assay [12] the target is T9, ELF5 (Homo sapiens, UniProt Q9UKW6-2 1-255).
T9 sequence: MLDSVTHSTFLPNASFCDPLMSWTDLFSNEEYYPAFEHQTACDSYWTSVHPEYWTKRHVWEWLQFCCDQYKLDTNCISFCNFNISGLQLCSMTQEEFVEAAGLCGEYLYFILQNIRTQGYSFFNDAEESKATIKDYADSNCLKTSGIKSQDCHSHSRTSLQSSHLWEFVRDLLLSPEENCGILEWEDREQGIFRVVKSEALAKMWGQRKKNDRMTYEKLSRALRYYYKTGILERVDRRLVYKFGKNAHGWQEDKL
The conditions noted are these: protein: recombinant; tags: N-terminal GST; dsDNA, one strand shown. In outline: as §1

Assay [13] concerns the target ELF1 (Homo sapiens, UniProt P32519 1-619). To be noted: protein: recombinant; tags: N-terminal GST; dsDNA, one strand shown. The gist of the method:
as §1

For assay [14], the target named is T10, EHF (Homo sapiens, UniProt Q9NZC4 1-300).
T10 sequence: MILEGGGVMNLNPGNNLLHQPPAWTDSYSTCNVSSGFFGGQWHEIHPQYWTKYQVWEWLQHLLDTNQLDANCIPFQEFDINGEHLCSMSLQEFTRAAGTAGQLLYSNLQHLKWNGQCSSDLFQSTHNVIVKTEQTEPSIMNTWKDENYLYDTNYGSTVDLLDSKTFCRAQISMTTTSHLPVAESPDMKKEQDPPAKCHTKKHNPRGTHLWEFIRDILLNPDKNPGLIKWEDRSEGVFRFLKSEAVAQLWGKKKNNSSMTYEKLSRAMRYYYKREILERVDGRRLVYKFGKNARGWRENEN
To be noted: protein: recombinant; tags: N-terminal GST; dsDNA, one strand shown. In outline: as §1

Assay [15] concerns the target T11, ETV2 (Homo sapiens, UniProt O00321 1-342).
T11 sequence: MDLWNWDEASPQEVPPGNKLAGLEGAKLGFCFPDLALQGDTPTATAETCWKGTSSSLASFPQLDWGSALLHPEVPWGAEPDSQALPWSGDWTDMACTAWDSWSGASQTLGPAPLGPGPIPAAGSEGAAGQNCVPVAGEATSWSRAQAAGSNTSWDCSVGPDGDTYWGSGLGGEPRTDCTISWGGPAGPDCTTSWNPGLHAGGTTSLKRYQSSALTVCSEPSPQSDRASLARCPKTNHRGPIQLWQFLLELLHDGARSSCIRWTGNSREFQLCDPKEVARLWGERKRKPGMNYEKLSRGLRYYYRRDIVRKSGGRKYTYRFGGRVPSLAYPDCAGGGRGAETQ
The conditions noted are these: protein: recombinant; tags: N-terminal GST; dsDNA, one strand shown. The gist of the method: as §1

Assay [16] concerns the target ELF4 (Homo sapiens, UniProt Q99607 1-663). To be noted: protein: recombinant; tags: N-terminal GST; dsDNA, one strand shown. The gist of the method: as §1

Chain of CRX (O43186 whole entry): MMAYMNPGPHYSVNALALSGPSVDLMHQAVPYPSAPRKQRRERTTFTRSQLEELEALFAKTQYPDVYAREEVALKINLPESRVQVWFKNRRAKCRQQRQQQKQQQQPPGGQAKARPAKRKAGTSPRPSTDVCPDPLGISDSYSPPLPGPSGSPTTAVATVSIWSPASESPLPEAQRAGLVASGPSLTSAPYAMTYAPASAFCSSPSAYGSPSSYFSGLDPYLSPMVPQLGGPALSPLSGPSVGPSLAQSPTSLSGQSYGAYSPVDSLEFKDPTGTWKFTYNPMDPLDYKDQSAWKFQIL
Chain of HSF1 (Q00613 whole entry): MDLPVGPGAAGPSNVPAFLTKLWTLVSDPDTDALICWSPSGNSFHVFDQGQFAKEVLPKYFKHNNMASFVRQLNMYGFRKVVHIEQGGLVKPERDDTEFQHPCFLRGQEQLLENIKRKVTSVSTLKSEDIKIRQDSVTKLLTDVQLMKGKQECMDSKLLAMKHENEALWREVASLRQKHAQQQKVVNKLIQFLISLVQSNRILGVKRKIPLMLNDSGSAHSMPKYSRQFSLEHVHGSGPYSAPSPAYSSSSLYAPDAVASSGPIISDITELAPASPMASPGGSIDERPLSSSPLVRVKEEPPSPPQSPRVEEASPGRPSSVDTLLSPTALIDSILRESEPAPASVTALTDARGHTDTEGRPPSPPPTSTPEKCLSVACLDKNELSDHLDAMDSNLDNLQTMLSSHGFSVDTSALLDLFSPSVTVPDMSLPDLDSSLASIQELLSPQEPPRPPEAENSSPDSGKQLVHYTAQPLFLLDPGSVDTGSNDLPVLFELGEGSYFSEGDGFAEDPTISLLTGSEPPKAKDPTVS
Chain of ELF4 (Q99607 whole entry): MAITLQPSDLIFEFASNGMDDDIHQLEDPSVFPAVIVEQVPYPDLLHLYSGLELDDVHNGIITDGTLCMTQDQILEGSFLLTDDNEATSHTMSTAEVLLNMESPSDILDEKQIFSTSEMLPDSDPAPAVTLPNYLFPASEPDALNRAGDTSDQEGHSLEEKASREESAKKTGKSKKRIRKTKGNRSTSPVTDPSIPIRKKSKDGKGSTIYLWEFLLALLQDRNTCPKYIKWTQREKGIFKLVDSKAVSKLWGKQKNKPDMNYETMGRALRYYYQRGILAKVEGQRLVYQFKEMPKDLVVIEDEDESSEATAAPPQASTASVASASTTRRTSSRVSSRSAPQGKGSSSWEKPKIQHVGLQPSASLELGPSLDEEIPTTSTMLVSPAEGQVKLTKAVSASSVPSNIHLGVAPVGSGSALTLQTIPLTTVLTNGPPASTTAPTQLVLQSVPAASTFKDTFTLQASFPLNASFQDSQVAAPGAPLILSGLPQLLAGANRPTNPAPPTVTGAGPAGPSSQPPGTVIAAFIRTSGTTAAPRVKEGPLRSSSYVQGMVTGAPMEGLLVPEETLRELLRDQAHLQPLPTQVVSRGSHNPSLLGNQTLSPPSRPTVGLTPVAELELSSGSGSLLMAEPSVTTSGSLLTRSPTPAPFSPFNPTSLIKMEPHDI
Chain of ETV1 (P50549 whole entry): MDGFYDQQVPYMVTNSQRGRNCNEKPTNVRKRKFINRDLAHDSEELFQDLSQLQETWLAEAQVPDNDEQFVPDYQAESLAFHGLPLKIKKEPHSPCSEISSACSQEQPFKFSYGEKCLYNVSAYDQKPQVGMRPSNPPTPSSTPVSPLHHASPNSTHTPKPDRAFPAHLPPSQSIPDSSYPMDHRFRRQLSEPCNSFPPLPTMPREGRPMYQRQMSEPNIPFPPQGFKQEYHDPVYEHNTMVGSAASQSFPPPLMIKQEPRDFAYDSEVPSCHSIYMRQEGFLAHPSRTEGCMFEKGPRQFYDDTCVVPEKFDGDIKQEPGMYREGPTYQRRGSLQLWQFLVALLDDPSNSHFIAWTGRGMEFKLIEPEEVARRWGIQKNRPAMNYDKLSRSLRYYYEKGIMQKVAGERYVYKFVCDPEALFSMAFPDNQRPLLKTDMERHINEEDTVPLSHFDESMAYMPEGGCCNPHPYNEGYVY
Chain of ELF1 (P32519 whole entry): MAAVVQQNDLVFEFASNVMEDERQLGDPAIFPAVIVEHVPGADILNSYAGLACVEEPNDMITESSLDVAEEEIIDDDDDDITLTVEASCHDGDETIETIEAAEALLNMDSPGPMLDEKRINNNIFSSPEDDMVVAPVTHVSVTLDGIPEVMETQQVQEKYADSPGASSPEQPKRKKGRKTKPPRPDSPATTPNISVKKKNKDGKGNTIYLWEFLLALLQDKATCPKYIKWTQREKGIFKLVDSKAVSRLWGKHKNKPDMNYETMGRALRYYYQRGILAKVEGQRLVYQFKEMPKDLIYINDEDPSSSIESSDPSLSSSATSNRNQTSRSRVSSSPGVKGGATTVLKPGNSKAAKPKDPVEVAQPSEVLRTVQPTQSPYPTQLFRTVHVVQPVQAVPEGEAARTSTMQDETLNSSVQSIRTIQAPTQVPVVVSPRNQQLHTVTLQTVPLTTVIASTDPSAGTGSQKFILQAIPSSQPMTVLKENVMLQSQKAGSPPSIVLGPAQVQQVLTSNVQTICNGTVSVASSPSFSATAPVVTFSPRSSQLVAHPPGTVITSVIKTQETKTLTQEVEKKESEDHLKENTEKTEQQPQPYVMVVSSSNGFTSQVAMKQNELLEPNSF

On to AGGCTT, for which the binding signal in assay [1] is 1.02 fold enrichment (6-mer frequency, TF over GST control); in assay [2], 1.04 fold enrichment (6-mer frequency, TF over GST control); in assay [3], 1.05 fold enrichment (6-mer frequency, TF over GST control); in assay [4] it was 1.24 fold enrichment (6-mer frequency, TF over GST control); in [5], 1.02 fold enrichment (6-mer frequency, TF over GST control); in assay [6], 1.11 fold enrichment (6-mer frequency, TF over GST control). Besides, the binding signal is 1.74 fold enrichment (6-mer frequency, TF over GST control) in assay [7]; 1 fold enrichment (6-mer frequency, TF over GST control) in assay [8]; 1.02 fold enrichment (6-mer frequency, TF over GST control) in [9]; 1.04 fold enrichment (6-mer frequency, TF over GST control) in [10]; 1.08 fold enrichment (6-mer frequency, TF over GST control) in assay [11]; 1.02 fold enrichment (6-mer frequency, TF over GST control) in [12].
For the sequence CATTAG, the binding signal is 1.05 fold enrichment (6-mer frequency, TF over GST control) in assay [13]; 1 fold enrichment (6-mer frequency, TF over GST control) in assay [14]; 1.07 fold enrichment (6-mer frequency, TF over GST control) in assay [4]; 1.1 fold enrichment (6-mer frequency, TF over GST control) in [5]; 1.03 fold enrichment (6-mer frequency, TF over GST control) in assay [15]; 1.26 fold enrichment (6-mer frequency, TF over GST control) in assay [7]. Moreover, the binding signal in assay [9] was 1.01 fold enrichment (6-mer frequency, TF over GST control).
Consider TCAGAA, for which the binding signal in [4] is 1.26 fold enrichment (6-mer frequency, TF over GST control); in [16], 1 fold enrichment (6-mer frequency, TF over GST control); in [7], 1.12 fold enrichment (6-mer frequency, TF over GST control).
